# From the supplement of paper PMC3334620
# Over roughly 33,000 sequences, “E-score (-0.5 to 0.5)” has its median near -0.053; the highest 2% begin near 0.37. The full list was thinned out, with the highest values kept by preference.
# Biological target: Hap1 (UniProt P0CE41)
# Experiment: PBM E-score (8-mer binding enrichment) (E-score (-0.5 to 0.5)); higher = stronger / more preferred TF binding
# Settings: protein concentration: 200 nM; construct: GST-DNA-binding domain
# Summary of the method: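 Using PURExpress in vitro transcription/translation, GST-tagged yeast transcription factors were made in full-length or DNA-binding-domain form. These were applied at about 100-200 nM to double-stranded universal all-10-mer Agilent arrays, and bound protein was detected with fluorescent anti-GST. Scans were normalised with masliner before the Universal PBM Analysis Suite assigned E-scores to ungapped eight-base words pooled with their reverse complements.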
# Sequence of UniProt P0CE41 (P0CE41 whole entry): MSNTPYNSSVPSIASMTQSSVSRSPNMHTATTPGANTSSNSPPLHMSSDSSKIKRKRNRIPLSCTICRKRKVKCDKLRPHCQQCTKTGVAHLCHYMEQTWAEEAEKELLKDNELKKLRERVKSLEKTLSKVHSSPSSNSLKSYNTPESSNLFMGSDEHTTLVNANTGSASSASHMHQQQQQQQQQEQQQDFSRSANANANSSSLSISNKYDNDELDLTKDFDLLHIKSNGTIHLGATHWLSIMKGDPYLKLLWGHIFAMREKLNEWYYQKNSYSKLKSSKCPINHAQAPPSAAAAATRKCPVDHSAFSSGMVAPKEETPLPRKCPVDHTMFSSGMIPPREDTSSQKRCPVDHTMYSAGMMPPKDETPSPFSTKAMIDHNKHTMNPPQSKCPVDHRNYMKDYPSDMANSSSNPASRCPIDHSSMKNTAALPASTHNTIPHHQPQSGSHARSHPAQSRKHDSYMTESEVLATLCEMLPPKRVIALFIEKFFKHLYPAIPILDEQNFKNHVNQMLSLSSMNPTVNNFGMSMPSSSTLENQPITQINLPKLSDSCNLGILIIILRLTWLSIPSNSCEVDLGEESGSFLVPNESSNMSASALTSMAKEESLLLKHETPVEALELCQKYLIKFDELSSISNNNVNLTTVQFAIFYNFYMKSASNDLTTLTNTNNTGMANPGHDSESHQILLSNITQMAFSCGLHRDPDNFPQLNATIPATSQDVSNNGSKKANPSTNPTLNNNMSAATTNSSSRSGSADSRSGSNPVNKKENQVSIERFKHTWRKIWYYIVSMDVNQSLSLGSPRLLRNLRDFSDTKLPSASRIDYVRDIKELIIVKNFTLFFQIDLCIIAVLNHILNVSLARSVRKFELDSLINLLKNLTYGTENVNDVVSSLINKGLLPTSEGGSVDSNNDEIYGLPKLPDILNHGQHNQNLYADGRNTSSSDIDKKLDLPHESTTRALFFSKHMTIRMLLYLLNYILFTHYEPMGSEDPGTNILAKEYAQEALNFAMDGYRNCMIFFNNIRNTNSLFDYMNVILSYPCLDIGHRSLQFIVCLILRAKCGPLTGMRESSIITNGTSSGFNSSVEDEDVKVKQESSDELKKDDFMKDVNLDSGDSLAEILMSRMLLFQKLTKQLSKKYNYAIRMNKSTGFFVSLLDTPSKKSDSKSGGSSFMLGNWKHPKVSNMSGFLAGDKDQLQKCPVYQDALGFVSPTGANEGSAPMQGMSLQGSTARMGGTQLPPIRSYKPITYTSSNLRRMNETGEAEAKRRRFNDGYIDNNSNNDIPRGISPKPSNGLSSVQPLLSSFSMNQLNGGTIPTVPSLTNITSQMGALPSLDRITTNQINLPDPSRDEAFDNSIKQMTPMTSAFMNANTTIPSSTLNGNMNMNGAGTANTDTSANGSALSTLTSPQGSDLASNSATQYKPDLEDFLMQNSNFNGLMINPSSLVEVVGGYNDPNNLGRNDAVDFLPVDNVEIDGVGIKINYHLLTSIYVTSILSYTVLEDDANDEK
row,Sequence,PBM E-score
1,TCGACCAA,-0.331
2,CAGTCCGG,0.364
3,CGATCTGC,0.156
4,ACCGGTAG,0.228
5,AGGACACA,-0.0409
6,GAGTGTCA,-0.145
7,GGTTAGCA,-0.0201
8,CAGTAAAC,0.00777
9,GGCCGGAA,0.363
10,GGTGTGGA,-0.00568
11,CCGGACGC,0.366
12,GTCGACAC,-0.156
13,AACCCGAC,0.32
14,CACCGAGA,0.259
15,AAACGGAG,0.258
16,AGGAGATA,0.253
17,CGGCCAAG,0.195
18,AAGTCCAA,-0.00743
19,CTCACGGA,0.221
20,GTCCGCTA,0.37
21,ATGCCAGG,-0.127
22,CGGCTTAA,0.391
23,TCCGTTAA,0.408
24,AACCGGCC,0.344
25,TCACGGGA,0.0121

row,Sequence,PBM E-score
1,AGATACAC,-0.0669
2,TGCCGACA,0.223
3,CCCAGGCG,-0.125
4,GATCGGAC,0.413
5,GCAGCGGC,-0.00312
6,GTCGGACA,0.347
7,CAAGCTCC,0.00322
8,AAAATCCC,0.0176
9,AAGACCGA,0.413
10,TATTCGGA,0.37
11,CCTGGTCC,0.138
12,CTCACCGA,0.157
13,GCCGATAC,0.417
14,CGCCGACA,0.215
15,CACGTCAC,-0.125
16,GCGTTGTA,-0.0982
17,CGCCGGAC,0.409
18,ATGGTCAA,-0.23
19,TCCCGAGA,0.261
20,AAAGCCCC,0.106
21,GAACTGTA,-0.00641
22,AAATCGGG,0.246
23,AAGAAACA,0.00593
24,GCCGGAAC,0.371
25,GCCCGAGA,0.391

row,Sequence,PBM E-score
1,ATTTAATC,0.153
2,CGGCGCCA,0.246
3,CGTCGGAG,0.313
4,ATCTCCCG,0.263
5,AAGAAAGC,-0.113
6,TTACGGAA,0.317
7,ATCTACGG,0.299
8,CTCCGGAA,0.422
9,ATAACCGC,0.157
10,ATAGCCCG,0.173
11,ATTCCGAG,0.397
12,TGAGCCAA,-0.233
13,AATTCGGC,0.131
14,CGACCGGC,0.232
15,CCCCACTC,-0.186
16,ATTATCCG,0.391
17,CGGCGGAG,0.387
18,AATCCAGT,0.219
19,CACCGATA,0.375
20,CGGATAAA,0.381
21,CTCCGTAC,0.196
22,CTCGGGTA,0.264
23,TACCGGAA,0.442
24,ATCCGACC,0.307
25,AACGGAGT,0.373

row,Sequence,PBM E-score
1,ATTACCGA,0.348
2,GACCGAAA,0.385
3,GCTCTGTA,-0.234
4,ATCCGCAG,0.208
5,GCGGATAA,0.294
6,ACCTCGGG,0.26
7,CCCCGGCC,0.348
8,CTCTCCGC,0.0772
9,TATCGGCA,0.425
10,GATCCGAC,0.273
11,CGAGGCAC,0.0885
12,GGTAGTTA,0.0824
13,GGGTTTTA,0.288
14,ATACTCCC,0.115
15,GCGGGCGA,0.296
16,GGGTCCAA,0.15
17,ACCGATAT,0.43
18,CCGGCGGA,0.421
19,CTAAATCA,-0.138
20,ACGGGAAA,0.174
21,AACTCCGC,0.389
22,CGACGTAG,-0.0488
23,TGGACTAA,-0.117
24,CTCGGAGA,0.407
25,ATTCCGAC,0.307

row,Sequence,PBM E-score
1,CCGGTACG,0.342
2,ATCCGGAC,0.439
3,GGGGCATA,0.0612
4,TCGATAAA,0.146
5,CAAGCCGA,0.24
6,TCTCCACA,-0.243
7,CTTCTGAC,-0.224
8,ACTCCTAT,-0.141
9,GGTCTGCA,0.0455
10,GGCCGGTA,0.344
11,CCTCCGGC,0.399
12,AGGAGGCC,-0.254
13,CCCCCCCC,-0.27
14,CAGCTATG,-0.287
15,CGGCCGTA,0.417
16,ACCCGGTA,0.376
17,AGACTGAG,-0.208
18,AATCCGTC,0.232
19,CGGCAATA,0.408
20,ATTCGGGC,0.308
21,AGCCGGCT,0.25
22,GGATATAA,0.382
23,CGCTCCGA,0.324
24,GCCCCGTA,0.0466
25,ATTTCCGA,0.432

row,Sequence,PBM E-score
1,AACTGCTT,-0.134
2,AAGCAGCT,-0.114
3,ACACCGGA,0.395
4,AAGTCGAG,-0.359
5,GTTTCCAA,-0.238
6,CGGTCCTA,0.33
7,ACCGATAG,0.373
8,GGTAGGAC,0.0611
9,CACGGAAA,0.295
10,ACGTACAC,-0.181
11,CAATTTGC,-0.103
12,AGGAAAGA,-0.275
13,ACGAGAGC,-0.0925
14,AAGCCGAC,0.298
15,GCACGGAA,0.215
16,ACGCCCGA,0.371
17,CCCGGCCG,0.405
18,ATCATTCG,0.0233
19,GCCTCGGA,0.331
20,ATATCCGC,0.387
21,CGATAAGA,0.291
22,ACGGATAG,0.11
23,CGCTCGTA,0.0559
24,TGGCAGAA,-0.0128
25,AAGGACAG,-0.182

row,Sequence,PBM E-score
1,CGGTCATA,0.411
2,GTTTCCGA,0.379
3,CAGATTAG,-0.167
4,TTCGCGAA,0.138
5,CCGGGGCC,0.318
6,ACCGGCGG,0.418
7,CGGTTGAG,0.18
8,AGCGCGGA,0.223
9,GACACGTA,-0.194
10,ACCCCCGA,0.371
11,GAAAGAGC,-0.138
12,GATAGTGC,-0.0408
13,AAGGCAAA,-0.28
14,ACTCCCGA,0.2
15,CTATATCC,0.202
16,ACGGGCGA,0.333
17,ATCCGGAG,0.424
18,ATTATCGA,-0.0673
19,GCTCCGTA,0.297
20,CCGGGCAA,0.322
21,ATCTCTCC,-0.0103
22,CAGCCTAA,-0.354
23,AATCCGCG,0.244
24,AAGCCCGT,0.232
25,CGAGTTGC,-0.053

row,Sequence,PBM E-score
1,CTATGAGA,-0.248
2,CTCGGATC,0.383
3,ATCTAAAT,0.149
4,CCGAAACA,0.288
5,CATCTCCG,0.435
6,ATGCGGAG,0.222
7,GAATTTAC,0.0854
8,CTGAGTCC,-0.0126
9,AGATCACG,-0.113
10,TCTGCGAA,-0.214
11,CCGGAATA,0.357
12,CAGGAGAA,-0.147
13,GCCTGCAC,-0.137
14,ATCTCCGC,0.455
15,GCCGGCAC,0.327
16,CTCCTCAC,-0.186
17,ATTCGGGA,0.197
18,TAGAGCAA,-0.296
19,GCCCAGCA,-0.0648
20,TGATAAAA,-0.0276
21,ACTCCGAT,0.406
22,CGCTACTA,0.163
23,GCCTGCTA,-0.152
24,AATTCCCT,-0.106
25,AAATACGA,-0.0883

row,Sequence,PBM E-score
1,GCCCCGGC,0.25
2,CCCCGGGC,0.36
3,CTTGGTGA,-0.102
4,CGGTCTTA,0.404
5,TCTCCAGA,-0.0567
6,CTAACTCA,-0.177
7,CCGAGCCA,0.347
8,GACCCGGA,0.353
9,ACACGCAG,-0.093
10,CGGTTATA,0.371
11,AGTCGTAA,0.00615
12,GCGAACGA,0.00245
13,CCGATTCC,0.405
14,AAATCCTT,0.0613
15,CCCCGCTC,0.0426
16,AAAAGGTT,-0.211
17,CCCAATTC,-0.135
18,CTCCGGTC,0.431
19,CGCAGCAA,-0.197
20,CATGTCTC,0.131
21,AGCTGTGC,-0.224
22,AGGACCTA,0.095
23,GTGCTTTA,-0.0684
24,CCCCCGAA,0.312
25,AGAGTTAA,-0.105

row,Sequence,PBM E-score
1,GCCGGGGA,0.392
2,CTGATTTC,-0.0451
3,ATAACTCA,-0.0521
4,TAATCCGA,0.346
5,ACATCGCA,-0.0398
6,ATATCGGA,0.439
7,GAATCAGC,-0.175
8,AGCCGATG,0.233
9,CGGATAAG,0.31
10,ATCGGCAC,0.315
11,CCTTAGGC,-0.184
12,GTTTCGGA,0.389
13,AGGGCTGG,-0.101
14,ACTTCTGG,-0.297
15,CGAACCAG,-0.00442
16,AATCGCCT,0.0771
17,ACCGGGCT,0.334
18,CACGTCGA,-0.183
19,CGGCTACG,0.111
20,ACCTTACT,0.105
21,GACCCCGA,0.285
22,CGCCCTCA,-0.149
23,CCCGGCCA,0.291
24,AGCACGAC,-0.133
25,GCCCGGAC,0.401

row,Sequence,PBM E-score
1,ACTGGGAG,-0.0791
2,CAACAGCG,-0.0733
3,ATCGGGCC,0.324
4,AACGATAG,0.118
5,AGCCCCGG,0.373
6,ACCAGTTA,-0.225
7,CCTCGGCA,0.294
8,CCGGAGCA,0.418
9,CCGGGGCA,0.312
10,AGTCCCTC,-0.175
11,AACAGGCT,-0.152
12,CGGTGATA,0.428
13,TACTCCGA,0.375
14,CATCCCGG,0.312
15,CGGTGAGA,0.12
16,CGTCCGAC,0.302
17,CCCGGGGA,0.359
18,ATTCCCGG,0.395
19,AATTTCCA,0.0738
20,AGGGCTAA,-0.2
21,GGAGAGAC,0.101
22,ACGATCGG,0.258
23,CACGGAGA,0.365
24,CACCAATC,-0.0582
25,ATCGGCCA,0.253

row,Sequence,PBM E-score
1,TGGTACAA,-0.376
2,ATTCGGCA,0.224
3,ATGCCGGG,0.217
4,ACGATTGG,-0.123
5,ACCTAGGC,-0.18
6,CGGGGACG,0.163
7,AGTCCTAT,-0.0943
8,CTGGTAGA,-0.2
9,AATTTACC,0.0607
10,AACGAAGG,-0.308
11,ATCCGGCC,0.412
12,AAGGATGG,-0.188
13,TCCGGCGA,0.362
14,AACGGGCG,0.246
15,AAACCCCA,-0.134
16,AGCGCATG,-0.2
17,ATAGGGAG,-0.147
18,ATTCCCTC,-0.083
19,CGAAATAA,0.182
20,CGGACGGA,0.397
21,ACCATGCG,-0.0491
22,GATCCGGA,0.395
23,CGTTTTAG,-0.114
24,ATCCCCGA,0.44
25,CCGGTAAA,0.456

row,Sequence,PBM E-score
1,ACCGGCGC,0.267
2,CACAATGC,-0.0342
3,CGGGAATA,0.458
4,AATGCCTC,-0.116
5,AAAGCCGG,0.439
6,CACCGAGC,0.297
7,GACACAGA,0.0169
8,GATTTATA,0.146
9,ACACGGAT,0.209
10,ATTTCACA,-0.131
11,GCGGACCC,0.266
12,CGACTGTA,-0.166
13,AGATTATA,-0.0616
14,AACCAAGT,-0.152
15,CCGGGGTA,0.301
16,TCGGAACA,0.349
17,GCGGACGA,0.366
18,CTACCATA,-0.191
19,CATATCGG,0.404
20,CCATAGGA,-0.258
21,ATCATCGC,0.0926
22,CGAGCGGA,0.37
23,TGGCTTAA,-0.0483
24,AGGGATGG,0.00107
25,GTCCTAGA,-0.246

row,Sequence,PBM E-score
1,AAGTCCTA,0.0348
2,GGCCGCTA,0.225
3,GCTTCGGA,0.327
4,ACCGGAAA,0.417
5,CCTCCGCA,0.173
6,CTTTCGGC,0.348
7,CGCCGGTC,0.295
8,TGGCCGAA,0.261
9,GTCCGACA,0.38
10,TCCCGGAA,0.397
11,ACGCAAAG,-0.0974
12,GCGGTGTA,-0.063
13,CGGGCTTC,0.307
14,ACGCCGCA,0.18
15,AGTTCGGA,0.366
16,GCCCAAGA,-0.22
17,CAAGATAA,-0.0149
18,GAGCGCAA,-0.175
19,ATCTGGCG,0.0049
20,CCGCCCGC,0.3
21,CGAAAAAC,0.169
22,ACGATAGC,0.0603
23,ACGGACAT,0.421
24,CTGTGTCC,-0.0361
25,AGCGCCGA,0.372
